# A selection follows.
# aSyn 5UTR act: Activators via SNCA 5'UTR binding, MLPCN. alpha-synuclein 5'UTR reporter, activators screen. activity score, % (tested at 7.5 µM), hits read low. hit rate 7.1% among 300,000. AID 1814, 2009; in the data active means activity score below about -60%
# Starred values were filed as active, the others as inactive.
SMILES,aSyn 5UTR act
CCOC(=O)Cc1cc(-c2ccc(O)cc2)nc2ccc3ccccc3c12,-80*
CCOc1cccc(C(=O)NC2=NCCS2)c1,-104*
Cc1cc(C(=O)Nc2ccc3[nH]ccc3c2)no1,-152*
COc1ccc(Cc2nc3ccc(C(=O)NC(C)C)cc3o2)cc1,-107*
COc1ccccc1NC(=S)NNC(=O)c1ccccc1,-101*
Cc1cccc(-c2nnc(SCc3ccccc3)o2)c1,-102*
CCOc1ccc(Nc2nc(N)nc(CCl)n2)cc1,96
S=C(Nc1ccccn1)c1ccccn1,-115*
COc1ccc(NC(=O)/C=C/C(=O)O)cc1Cl,-105*
CCc1nnc(NC(=O)c2ccc(-c3ccccc3F)o2)s1,-65*
C/C(=N\Nc1ccc2nncn2n1)c1ccccn1,94
Nc1c(C(=O)Nc2ccc(S(=O)(=O)N3CCCC3)cc2)sc2nc3ccc(OC(F)(F)F)cc3cc12,109
O=C(Cc1ccccc1)N/N=C/C=C/c1ccccc1[N+](=O)[O-],-83*
Cn1c(SCc2ccc(C(=O)Nc3nccs3)cc2)nnc1-c1ccccc1,-103*
CCOC(=O)c1sc(-c2ccc(Br)cc2)cc1N,-185*
COc1ccc(Cc2[nH]n3c(=O)cc(C(C)C)nc3c2-c2ccccc2)cc1,72
Cc1occc1C(=O)N/N=C/c1cccc2ccccc12,-200*
CCN(CC)c1ccc(/C=N/NC(=O)Nc2ccccc2)cc1,-150*
COc1ccccc1C(=O)NNC(=O)c1cccc(Br)c1,-115*
COc1ccc(/C(N)=N/OC(=O)c2ccc(Br)o2)cc1,-155*
Cn1c2ccccc2c2cc(C(=O)N3CCN(CCO)CC3)sc21,-86*
Nc1c(-c2ccc(Cl)cc2)cnn1-c1ccccc1,-180*
O=C(c1cnsn1)N1CCC(CO)(Cc2cccc(F)c2)CC1,-138*
CN(C)c1cc(N/N=C/c2ccc(Cl)cc2)nc(N(C)C)n1,-64*
CCOC(=O)Cc1c(C)nc2c(-c3ccccc3)c(-c3ccccc3)[nH]n2c1=O,-85*
SMILES,aSyn 5UTR act
CCOc1ccc2c(c1)nc(SCC(=O)c1cccs1)n2C,-67*
O=C(Nc1ccc2c(c1)OCO2)c1cncc(Br)c1,-191*
O=[N+]([O-])c1cc(/C=N/N/C(=N/c2ccccn2)c2ccccn2)ccc1O,-91*
COc1ccc(/C=C/C(=O)Nc2cccnc2Cl)cc1,-224*
CCCn1nnc(NC(=O)c2sc3ccccc3c2Cl)n1,-104*
Nc1nc(COc2ccccc2)cs1,-67*
O=C(N/N=C/c1ccc([N+](=O)[O-])cc1)c1[nH]ncc1Br,-68*
C/C(=N/NC(=O)C(O)(c1ccccc1)c1ccccc1)c1ccc([N+](=O)[O-])o1,-66*
CC(C)(C)n1nc(-c2ccc(F)cc2)c2c(N)ncnc21,71
CC(=O)Nc1cccc(NC(=O)c2cc3ccccc3o2)c1,-92*
O=c1oc2ccccc2cc1NCc1ccccc1O,-176*
c1ccc(CSc2nnc(-c3c[nH]c4ccccc34)o2)cc1,-151*
COc1ccc(C(=O)NCCSc2ccccc2)cc1OC,-129*
CC(=O)Nc1ccc(NC(=S)NC(=O)/C=C/c2ccc(Cl)cc2)cc1,-75*
COc1ccccc1Cn1nnc2c(=O)[nH]c(C3CCN(C(=O)c4ccccc4Cl)CC3)nc21,60
O=C1NC(c2ccccc2Br)=N/C1=C\c1ccco1,-165*
Cc1cccc2nc(COc3ccc4ccccc4c3Br)cn12,-203*
COCCCNC(=S)Nc1ccc2c(c1)OCCO2,-116*
OCc1ccc(O)c2ncccc12,66
COc1ccc(-c2cc(=O)c3c(O)c(OC)c(O)cc3o2)cc1,70
O=c1oc2ccc3ccccc3c2cc1-c1nc2ccccc2o1,-87*
O=C(CSCC(=O)Nc1nc(-c2ccc3c(c2)OCO3)cs1)Nc1nccs1,-111*
COc1ccc([C@@H](C)NC(=O)c2ccc3oc(C(C)C)nc3c2)cc1,-70*
Clc1ccc(Nc2nc(-c3ccncc3)cs2)cc1,-85*
Cc1ccc2nc3sc(C(=O)NCc4ccco4)c(N)c3cc2c1,-127*
SMILES,aSyn 5UTR act
COc1cc(-c2nnn(CC(=O)NC3CCS(=O)(=O)C3)n2)ccc1OCc1ccccc1 (stereo not drawn),-126*
CC(=O)Nc1ccc(N=C(C2=C(O)c3ccccc3C2=O)c2ccccc2)cc1,-64*
CC(=O)c1ccc(NC(=O)Cc2cccs2)cc1,-84*
S=C(Nc1ccccc1)Nc1ccc(OCc2ccc(Cl)cc2Cl)cc1,96
CC(=O)Nc1ccc(S(=O)(=O)N(Cc2cccnc2)Cc2cc3ccc(C)cc3[nH]c2=O)cc1,60
Cc1ccccc1OCC(=O)Nc1cccc(C(=O)O)c1,105
COc1cc(CNc2ccc(C)c(C)c2)cc(OC)c1OC,-166*
COCCNc1ncnc2c1cnn2-c1ccc(Cl)cc1,-78*
O=C(NCC1CCCO1)Nc1ccc(Cl)cc1 (stereo not drawn),-73*
O=S(=O)(c1ccc(-c2nnc(SCc3nnc(-c4ccccc4)o3)o2)cc1)N1CCCC1,-117*
O=C(c1ccccc1)c1coc2c1C(=O)c1ccccc1C2=O,-80*
Cc1ccc2cc(CN(CC3CCCO3)S(=O)(=O)c3ccc4c(c3)OCCO4)c(=O)[nH]c2c1C (stereo not drawn),-108*
CCOc1ccc(/C=N/Nc2ccccc2)cc1,-75*
COc1ccc(-c2nc(-c3cccc(C)c3)no2)cc1OC,-200*
COc1ccccc1CCNC(=O)C(=O)c1cn(CC(=O)N2CCOCC2)c2ccccc12,-106*
CCCCOC(=O)Nc1cccc(C(=O)OCC)c1,-68*
CCOC(=O)COc1cccc2c(=O)n(CC(=O)NCc3ccccc3)ccc12,57
O=C(CSC1=NCCS1)Nc1nc2ccccc2s1,-154*
CN(C)/N=C/C=C1\CCC/C(=C\c2ccc(F)c(F)c2)C1=O,-422*
Oc1ccc(N=Nc2ccc3c(c2)OCCO3)c(O)c1,62
Cc1oc(=O)c(NC(=O)c2ccccc2)cc1C(=O)c1ccccc1,-205*
COc1ccc(/C=C/C(=O)N(C)C2CCCCC2)cc1Br,-92*
COCCN(CCOC)S(=O)(=O)c1ccc(C(=O)Nc2sc3c(c2C(N)=O)CCCCC3)cc1,-107*
CCN(CC)c1ccc(/C=N/Nc2nc3ccccc3[nH]2)c(O)c1,84
CC(C)(C)c1cc[n+](C2=C([O-])c3ccccc3C(=O)/C2=N\S(=O)(=O)c2ccccc2)cc1,84
SMILES,aSyn 5UTR act
CC(C)(C)c1ccc(C(=O)Nc2ccc(CN3CCS(=O)(=O)CC3)cc2)cc1,-68*
COCCNC(=O)Cn1nc(-c2ccccc2OC)ccc1=O,-62*
NC(=O)CSc1nc2cccnc2n1-c1ccc(F)cc1,52
N/C(=N\N=C\c1cccc(O)c1)c1nonc1N,-106*
Cc1ccc(O)c(NC(=S)NC(=O)/C=C/c2ccco2)c1,-170*
CCN(CC)CCSc1nnc2c3ccccc3n(CCc3ccccc3)c2n1,-106*
Cc1ccc2ccc3ccc(C)nc3c2n1,72
Cc1ccnc(N/C=C/C(=O)c2ccc(Br)cc2)c1,-62*
CCOC(=O)c1c(C)oc2c1C(=O)c1ccccc1C2=O,-134*
CCCn1cnc2cc(NCc3ccccn3)ccc21,-71*
COc1cccc(N/C=C/c2onc(C)c2[N+](=O)[O-])c1,-151*
Clc1ccc2oc(-c3ccccc3)nc2c1,-151*
